Several values for one entry are separate records, joined by “and”; a condition that tells them apart may be missing. Equal entries are not always repeated. Unmarked numbers belong to inactive results. Records with an inconclusive call do not appear. Activity calls are given as the source filed them. Unless noted, calls follow the shape of the dose curve; as a rule, active = well fitted curve in the direction sought with a large enough effect; inconclusive = small, poorly fitted or top-dose-only effect, or another doubt; inactive = no such curve, though single readings can be large; an effect the other way counts as inactive or inconclusive.

A short description of assay [1]: qHTS for Activators of Parkin Expression: LOPAC Validation Assay (FLuc Reporter) (AID 720573;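 also: 0% = DMSO and 100% = positive control compounds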). A digest of the protocol:
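Neuronal cell line stably carrying FLuc/NLuc coincidence reporter under Parkin promoter; cells plated 24 h, then compounds added in 7-point dose response for 24 h at 37 C. FLuc luminescence read; normalized to DMSO and positive control (100%).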
On the technique in general: qHTS replaces the single test concentration by a dilution series.

In assay [2] the target is T1, Hexokinase-4 (Homo sapiens) + Glucokinase regulatory protein (Homo sapiens) (UniProt P35557+Q14397). Briefly: qHTS assay for inhibitors of recombinant human GCK-GKRP interaction: Diaphorase-coupled assay (AID 743205). The method, boiled down: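 GST-GCK (10 nM) with FLAG-GKRP (10 nM), 5 mM glucose and 0.4 mM ATP in pH 7.6 Hepes; compounds preincubated 20 min with substrate. G6PDH/diaphorase coupling converts resazurin to resorufin, read kinetically (ex 525/em 590 nm) for 30 min.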
T1 sequence (P35557 whole entry, looked up): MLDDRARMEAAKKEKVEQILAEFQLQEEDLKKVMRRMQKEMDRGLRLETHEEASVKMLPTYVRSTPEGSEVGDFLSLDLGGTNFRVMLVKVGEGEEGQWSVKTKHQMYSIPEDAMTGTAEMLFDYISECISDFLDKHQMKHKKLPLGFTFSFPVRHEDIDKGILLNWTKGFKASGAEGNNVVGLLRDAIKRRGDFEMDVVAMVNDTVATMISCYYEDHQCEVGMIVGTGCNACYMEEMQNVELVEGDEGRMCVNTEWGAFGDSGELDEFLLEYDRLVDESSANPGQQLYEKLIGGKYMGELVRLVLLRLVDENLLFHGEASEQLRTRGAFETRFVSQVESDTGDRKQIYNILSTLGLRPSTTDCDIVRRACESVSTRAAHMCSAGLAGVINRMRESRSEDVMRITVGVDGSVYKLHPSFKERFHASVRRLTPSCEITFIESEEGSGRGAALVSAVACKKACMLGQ
T1 sequence (Q14397 whole entry, looked up): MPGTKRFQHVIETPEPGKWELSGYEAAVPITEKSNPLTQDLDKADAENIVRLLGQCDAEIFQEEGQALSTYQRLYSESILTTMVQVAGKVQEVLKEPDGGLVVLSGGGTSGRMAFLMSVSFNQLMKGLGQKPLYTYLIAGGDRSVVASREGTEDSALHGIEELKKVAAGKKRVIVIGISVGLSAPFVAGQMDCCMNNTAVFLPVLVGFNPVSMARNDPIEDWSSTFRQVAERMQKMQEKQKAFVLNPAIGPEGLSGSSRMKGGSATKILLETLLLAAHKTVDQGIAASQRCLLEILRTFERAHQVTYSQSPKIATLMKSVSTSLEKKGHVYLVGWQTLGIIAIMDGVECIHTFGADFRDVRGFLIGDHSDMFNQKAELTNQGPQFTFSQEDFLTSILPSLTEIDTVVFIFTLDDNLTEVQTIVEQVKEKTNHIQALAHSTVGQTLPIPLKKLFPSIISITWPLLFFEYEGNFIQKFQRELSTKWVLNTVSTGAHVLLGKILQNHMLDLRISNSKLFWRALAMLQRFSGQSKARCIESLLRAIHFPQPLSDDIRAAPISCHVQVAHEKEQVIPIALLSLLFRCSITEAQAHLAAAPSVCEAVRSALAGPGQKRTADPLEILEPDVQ

For assay [3], the target named is T1, Hexokinase-4 (Homo sapiens) + Glucokinase regulatory protein (Homo sapiens). Description: qHTS assay for inhibitors of recombinant human GCK-GKRP interaction: ADP-Glo assay (AID 743206).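 Also: plate controls were DMSO plus enzyme for no effect and no enzyme for full effect.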 A digest of the protocol: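 Pin-transferred compounds meet a 15 nM GST-GCK/15 nM FLAG-GKRP/2 uM S6P mix (dispense concentrations). ATP is then added to 0.4 mM final with 5 mM glucose, and the reaction runs 60 min at room temperature. ADP is quantified luminescently.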

For assay [4] the target is unchanged. Briefly: qHTS assay for inhibitors of recombinant human GCK-GKRP interaction: HTRF assay (AID 743207).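 Also: 0% = DMSO with GCK present and -100% = DMSO wells lacking GCK.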 The method, boiled down: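 GST-GCK and FLAG-GKRP (5 nM each) were combined with 2 uM S6P in pH 7.1 Hepes/MgCl2/KCl/DTT buffer, then compound and anti-FLAG XL665/anti-GST K antibodies were added. After 60 min at room temperature, HTRF 665/615 nm emission was read.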

A short description of assay [5]: qHTS assay for measurement of the activity of small molecule inhibitors on Zika virus induced Caspase-3 activity in human astrocytoma cells (AID 1224859).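 Also: plate controls were ZIKV-infected untreated cells for no effect and uninfected cells for full effect.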 The method, boiled down: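 SNB-19 astrocytoma cells, 250/well, pretreated 1 h with compounds, then Zika virus at 2 FFU/cell for 6 h at 37 C; Caspase-Glo 3/7 luminescence after 30 min; percent inhibition normalised to uninfected and infected controls.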

Assay [6] in a line: qHTS Assay for Identifying Gametocytocidal Compounds (AID 743244). Also: potency is read from the fitted curve at half-maximal effect.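 As to max response: % is scaled to controls: 0 for no effect and ±100 for the full control effect; actives lower the fluorescent signal which means gametocytes are killed.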 Conditions: P. falciparum 3D7 stage III-V gametocytes, alamarBlue, 72 h; max response: stronger effect = lower value. The method, boiled down:
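Stage III-V P. falciparum 3D7 gametocytes, 20,000 per well, were exposed to compounds for 72 h at 37C, 5% CO2. AlamarBlue was then added for 24 h and viability was read as fluorescence at Ex 525/Em 598 nm.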

The nature of assay [7]: qHTS assay to identify small molecule inhibitors of chordoma cells - UCH-1 (AID 1259355). Also: nearly all actives have a fitted effect of over 55% in size. Also: potency is read from the fitted curve at half-maximal effect; series mostly up to about 46 µM. A digest of the protocol: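 Screening used approved and investigational drugs in 15-point titration against 800 seeded cells per well. A fixed combination of auranofin with camptothecin, doxorubicin, rubitecan and topotecan followed compound addition, and growth was scored by CellTiter-Glo after 48hr.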

A short description of assay [8]: qHTS assay for small molecule agonists of the antioxidant response element (ARE) signaling pathway measured by Nrf2-dependant transcriptional activity - cell viability counter screen (AID 720653; active = well fitted curve in the direction sought with a large enough effect in the repeat runs; an effect the other way counts as inactive or inconclusive; also: potency is read from the fitted curve at half-maximal effect; as to max response: % is scaled to controls: 0 for no effect and ±100 for the full control effect). Conditions: ARE-bla HepG2 viability, CellTiter-Glo ATP luminescence, 16 h; max response: stronger effect = lower value. The method, boiled down: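 ARE-bla HepG2 cells treated with compounds for 16 h at 37C; this counter screen measures viability as intracellular ATP by CellTiter-Glo luminescence after 30 min at room temperature.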

A short description of assay [9]: qHTS assay for cell viability of HEK293 cells (AID 743288). Also: nearly all actives have a fitted effect of over 50% in size. Also: potency is read from the fitted curve at half-maximal effect. As to max response: % is scaled to controls: 0 for no effect and ±100 for the full control effect. Conditions: ATP luminescence (CellTiter-Glo), 18 h; max response: stronger effect = lower value. A digest of the protocol: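 After 18 h compound exposure at 37 C, parental HEK293 cells (2,000/well) are lysed with CellTiter-Glo and luminescence is read following 30 min at room temperature.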
Assay [10] in a line: qHTS assay for cell viability of the p53RE-bla HCT-116 cell line (AID 743292). Also: nearly all actives have a fitted effect of over 55% in size. Also: potency is read from the fitted curve at half-maximal effect. A digest of the protocol:
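In this qHTS counter-screen, metabolically competent p53RE-bla HCT-116 cells were counted via their ATP content. Compounds were applied for 16 h at 37 C and luciferase-coupled luminescence was measured.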

The nature of assay [11]: qHTS assay for small molecule agonists of the antioxidant response element (ARE) signaling pathway measured by Nrf2-dependant transcriptional activity (AID 720636; active = well fitted curve in the direction sought with a large enough effect in the repeat runs; an effect the other way counts as inactive or inconclusive;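 also: HepG2 cells with an ARE-driven luciferase reporter; % of control where 0% means no effect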). A digest of the protocol:
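We exposed ARE-luc HepG2 cells, seeded in assay medium with 1% dialyzed FBS and allowed 6 hr to adhere, to test compounds overnight (16 hr, 37 C) before measuring luciferase with ONE-Glo.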

In the case of `CCCCCCC(C)(C)c1ccc([C@@H]2C[C@H](O)CC[C@H]2CCCO)c(O)c1`, the call in assay [1], in [3], in [4] and in assay [5] was inactive. In addition, the Potency result in assay [2] is “inactive”.
In the case of `c1ccc2c(N3CCNCC3)cccc2c1`, the result in assay [1], in [3], in assay [4] and in [5] was inactive. The Potency result in [2] is “inactive”.
As to `C[C@@H]1O[C@H](C[N+](C)(C)C)CS1`, the outcome in [1], in [3], in assay [4] and in assay [5] was inactive. The Potency result in assay [2] is “inactive”. Moreover, the max response in assay [6] was 20.1%.
`N#C/C(=C/c1ccc(O)c(O)c1)C(N)=S`: the outcome in assay [1], in assay [3], in assay [4] and in assay [5] was inactive. Moreover, the Potency entry in [2] is “inactive”.
In the case of `CN(N=O)c1cc(O)ccc1O`, the result in assay [1], in assay [3], in assay [4] and in [5] was inactive. Besides, the Potency result in assay [2] was “inactive”.
On to `NCC(CP(=O)(O)O)c1ccc(Cl)cc1` (stereo not given), for which the call in assay [1], in [3], in [4] and in [5] was inactive. The Potency entry in [2] is “inactive”.
Consider `N[C@@]1(C(=O)O)CC[C@@H](C(=O)O)C1`, for which the molecule was called inactive in [1], in assay [3], in [4] and in assay [5]. The Potency entry in [2] is “inactive”. Also, the max response in [6] was 13.5%.
`C[C@@H]1[C@@H]2Cc3ccc(O)cc3[C@@]1(C)CCN2CC1CC1`: the result in assay [1], in assay [3], in assay [4] and in assay [5] was inactive. Moreover, the Potency entry in [2] was “inactive”. The max response in [6] was 29.7%.
In the case of `CCCn1c(C)c(C(=O)c2ccc3ccccc3c2)c2ccccc21`, the call in assay [1], in assay [3], in assay [4] and in assay [5] was inactive. The Potency entry in [2] is “inactive”. The max response in assay [6] was 6.14%.
As for `CC(C)[C@@]1(NC(=O)[C@@H]2C[C@@H]3c4cccc5[nH]cc(c45)C[C@H]3N(C)C2)O[C@@]2(O)[C@@H]3CCCN3C(=O)[C@H](Cc3ccccc3)N2C1=O`, the result in assay [1], in assay [3], in assay [4] and in assay [5] was inactive. For the same molecule, the Potency result in assay [2] and in assay [7] was “inactive” in each case. For the same molecule, the Potency in [6] was 5.01 µM (active).
As to `CCN(CCCl)Cc1ccccc1Br`, the outcome in [1], in assay [3], in assay [4] and in assay [5] was inactive. Besides, the Potency entry in [2] was “inactive”.
Consider `CCS(=O)(=O)Nc1cccc(C(=C2CCCCC2)c2cnc[nH]2)c1`, for which the outcome in assay [1], in [3], in assay [4] and in [5] was inactive. In addition, in assay [2], the Potency entry is “inactive”.
Consider `Cc1o[nH]c(=O)c1CC(N)C(=O)O` (stereo not given), for which the outcome in assay [1], in assay [3], in [4] and in assay [5] was inactive. Further, the Potency result in assay [2] is “inactive”.
Turning to `COc1ccc2c(c1)/C(=C/c1cnc[nH]1)C(=O)N2`, the outcome in assay [1], in [3], in [4] and in assay [5] was inactive. The Potency result in assay [2] was “inactive”.
As for `C=CCN(C1=NCCN1)c1c(Cl)cccc1Cl`, the molecule was classed as inactive in [1], in assay [3], in assay [4] and in assay [5]. Further, the Potency entry in [2] and in assay [7] was “inactive” each time. The max response in [6] was -1.3% and 35.7%.
Take `CCCN(CCC)[C@H]1CCc2c(F)ccc(O)c2C1`: the outcome in assay [1], in assay [3], in assay [4] and in assay [5] was inactive. In addition, the Potency entry in assay [2] is “inactive”.
On to `C[CH2][Hg][S]c1ccccc1C(=O)O`, for which the Potency in assay [8] is 44.7 µM (active); in [6], 1.41 µM (active); in assay [9] it was 50.1 µM (active); in [10], 15.8 µM (active); in assay [7], 3.16 µM (active). For the same molecule, in assay [5], the call was inactive.
On to `NCCCP(=O)(O)O`, for which the outcome in assay [1], in [3], in [4] and in assay [5] was inactive. Further, the Potency entry in assay [2] is “inactive”. The max response in [6] was -9.88%.
`C[C@]12Cc3cn4c(nc3C=C1CCC1C2CC[C@@]2(C)[C@H]1CC[C@@]2(O)C#N)nc1ccccc14` (stereo not given in full): the outcome in [1], in assay [3], in [4] and in assay [5] was inactive. Also, in assay [2], the Potency entry is “inactive”.
For the molecule `Cc1[nH]c2ccc(O)cc2c1CCN`, the molecule was classed as inactive in assay [1], in assay [3], in assay [4] and in assay [5]. Further, in [2], the Potency entry is “inactive”.
For `CC(N)Cc1c[nH]c2ccc(O)cc12` (stereo not given), the molecule was classed as inactive in [1], in assay [3], in assay [4] and in assay [5]. For the same molecule, in assay [2], the Potency result was “inactive”. Besides, the max response in [6] was 20.7%.
As for `C=CCN1CC[C@]23c4c5ccc(O)c4O[C@@H]2/C(=N/N=C2\CC[C@@]4(O)C6Cc7ccc(O)c8c7[C@@]4(CCN6CC=C)[C@@H]2O8)CC[C@@]3(O)C1C5`, the call in assay [1], in [3], in assay [4] and in [5] was inactive. Moreover, in assay [2], the Potency entry was “inactive”. For the same molecule, the Potency in assay [6] was 1 µM (active).
As for `C[N+](C)(C)CC#CCOC(=O)Nc1cccc(Cl)c1`, the molecule was called inactive in assay [1], in assay [3], in assay [4] and in assay [5]. The Potency entry in assay [2] is “inactive”. Also, in [6], the max response was 12.7%.
For `CCCSP(=O)(OCC)SCCC`, the Potency result in assay [11] and in assay [10] was “inactive” in each case. In addition, the max response was -15.9% in assay [8] and -0.31% in assay [9]. Besides, the molecule was called inactive in assay [5].
As for `C[Se]C[C@H](N)C(=O)O`, the molecule was classed as inactive in assay [1], in assay [3], in assay [4] and in [5]. Besides, in assay [2], the Potency entry is “inactive”. Besides, the max response in [6] was -6.02%.
As to `C=CCN1CCC23c4c5ccc(O)c4O[C@H]2C(=O)CC[C@@]3(O)C1C5` (stereo not given in full), the molecule was classed as inactive in assay [1], in assay [3], in assay [4] and in assay [5]. Besides, the Potency result in [2] was “inactive”. In addition, in assay [6], the max response is 7.07%.
Turning to `CN(N=O)c1ccc(O)c(O)c1`, the molecule was called inactive in assay [1] and in [5]. Further, the Potency entry in [2] is “inactive”. Also, the Potency in [6] is 1 µM (active).
In the case of `C[N+]1(C)CCc2cc3c(cc2[C@H]1[C@@H]1OC(=O)c2c1ccc1c2OCO1)OCO3`, the result in assay [1], in [3], in [4] and in assay [5] was inactive. In addition, in [2], the Potency entry was “inactive”. The max response in [6] is 19.2%.
As to `CC1(C)S[C@@H]2[C@H](N)C(=O)N2[C@H]1C(=O)O`, the Potency result in assay [7] is “inactive”.
Turning to `CCNC(=O)[C@H]1O[C@@H](n2cnc3c(N)ncnc32)[C@H](O)[C@@H]1O`, the molecule was called inactive in assay [1], in assay [3], in assay [4] and in [5]. For the same molecule, in assay [2], the Potency entry is “inactive”. Besides, the max response in assay [6] was -1.58%.
Take `C=CCN1CC[C@]23c4c5ccc(O)c4O[C@H]2/C(=N/NC(=O)c2ccccc2)CC[C@@]3(O)[C@H]1C5`: the molecule was classed as inactive in assay [1], in [3], in assay [4] and in [5]. In addition, the Potency entry in assay [2] was “inactive”. In addition, in [6], the max response was 8.77%.
Take `N#CCCN`: the molecule was classed as inactive in assay [1], in [3], in [4] and in [5]. In [2], the Potency entry was “inactive”. For the same molecule, in assay [6], the max response is 15.8%.
On to `CNC(=O)OCC[N+](C)(C)C`, for which the Potency result in assay [7] was “inactive”.

For the origin of these results see PubChem BioAssay (NCATS).
